# Source: PubChem BioAssay (NCI)
# About 83,000 compounds went through this panel and 20% of them were active in at least one assay; those are over-represented in the sample as a whole.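 Single-dose data. Exposure time 48 hours. Values below 10 considered active.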 Calls of active or inactive are those of the source.
# System: SF-295 CNS
# Test: NCI-60 one-dose screen, 48 h (100 = growth as untreated, 0 = no growth, -100 = all killed)
# Conditions: 10 µM unless noted
row,Compound,growth
1,Cc1nn(-c2ccc(Cl)cc2)c2nc3c(nc12)C(=O)C(=O)c1ccccc1-3,12.1% (inactive)
2,O=C(c1ccccc1)c1ccccc1Cl,110% (inactive)
3,COc1cc(OC)c2sc(-c3ccc(-n4cncc4-c4ccc(N)cc4)cc3)nc2c1,48.1% (inactive)
4,O=C(CSc1nc2c(n1Nc1ccccc1)-c1ccccc1SC2)Nc1nc(-c2ccc(Cl)cc2)cs1,45.3% (inactive)
5,CN=C(NC)N/N=C(C)\C=N\NC(=NC)NC,96.5% (inactive)
6,OC(Cc1cccnc1)c1ccccc1 (stereo not drawn),104% (inactive)
7,N#Cc1c(N2CCOCC2)nc2sc3cc(Cl)ccc3n2c1=N,118% (inactive)

# System: SF-539 CNS
# Test: as above
# Conditions: 10 µM unless noted
row,Compound,growth
1,O=C(Nc1cccc(-n2cc(-c3ccncc3)c(-c3ccc(O)c(Cl)c3)n2)c1)Nc1ccc(Cl)c(C(F)(F)F)c1,-19.3% (active)
2,CCOc1ccccc1C(=O)OCC(=O)Nc1cccc(S(=O)(=O)N(C)C)c1,100% (inactive)
3,Cn1c(N)c(N=O)c(=O)[nH]c1=O,105% (inactive)
4,S=C(Nc1ccc(C2=NCCN2)cc1)Nc1ccc(C2=NCCN2)cc1,93.4% (inactive)
5,O=C1c2ccccc2-c2c1nc1ccccc1[n+]2[O-],101% (inactive)
6,OCCOc1c(Cl)cc(Cl)cc1Cl,102% (inactive)
7,O=C1Nc2ccc(F)cc2/C1=C/c1nc(-c2ccc(F)cc2)n2ccccc12,104% (inactive)
8,CCOC(=O)C(C(C)=O)c1nc2sc3cc(Cl)ccc3n2c(=N)c1C#N (stereo not drawn),99.9% (inactive)
9,OC(CCC(O)(c1ccccc1)c1ccccc1)(c1ccccc1)c1ccccc1,115% (inactive)
10,S=C(c1ccccc1)N1CCN(c2cccc(Cl)c2)CC1,105% (inactive)
11,COc1cc(OC)c2cc(C(=O)O)c(=O)oc2c1,102% (inactive)
12,Cc1c(C(N)=O)sc2ncn(Cc3ccccc3)c(=O)c12,94.6% (inactive)
13,O=C1CN(CO)C(=O)CN1CO,115% (inactive)
14,O=C(COC(=O)[C@H](C[Se][Se]C[C@H](NC(=O)c1ccc(Br)cc1F)C(=O)OCC(=O)c1ccc(F)cc1)NC(=O)c1ccc(Br)cc1F)c1ccc(F)cc1,-98.5% (active)
15,CCOC(=O)C1C(=O)OC2CCCCC21 (stereo not drawn),105% (inactive)
16,O=C1OC(c2ccc(-c3ccccc3)cc2)=C/C1=C/c1cccs1,106% (inactive)
17,Oc1ccccc1/C=N\Nc1ccccc1,3.41% (active)
18,CCCCn1c(Cc2ccc(Cl)cc2)nc2cc(OC)c(OC)cc2c1=O,105% (inactive)
19,Cn1[nH]cc(/C=N/C(N)=O)c1=O,113% (inactive)
20,Cc1[nH]n(C(N)=S)c(=O)c1N=Nc1ccc(F)c(Cl)c1,108% (inactive)
21,Cc1cc(C)c(OC(=O)CSc2nc3ccccc3c(=O)n2CCc2ccccc2)cc1C,97.3% (inactive)
22,NC(=O)SCC(=O)Nc1ccccc1-c1ccccc1,89.5% (inactive)
23,O=C(c1ccccc1)c1ccccc1Cl,100% (inactive)
24,COc1cc(OC)c2sc(-c3ccc(-n4cncc4-c4ccc(N)cc4)cc3)nc2c1,84.6% (inactive)
25,O=C(CSc1nc2c(n1Nc1ccccc1)-c1ccccc1SC2)Nc1nc(-c2ccc(Cl)cc2)cs1,70.2% (inactive)
26,CN=C(NC)N/N=C(C)\C=N\NC(=NC)NC,99.1% (inactive)
27,OC(Cc1cccnc1)c1ccccc1 (stereo not drawn),98.6% (inactive)
28,N#Cc1c(N2CCOCC2)nc2sc3cc(Cl)ccc3n2c1=N,97.3% (inactive)

# System: UACC-257 melanoma
# Test: as above
# Conditions: 10 µM unless noted
row,Compound,growth
1,O=C(Nc1cccc(-n2cc(-c3ccncc3)c(-c3ccc(O)c(Cl)c3)n2)c1)Nc1ccc(Cl)c(C(F)(F)F)c1,-19.5% (active)
2,CCOc1ccccc1C(=O)OCC(=O)Nc1cccc(S(=O)(=O)N(C)C)c1,93.6% (inactive)
3,Cn1c(N)c(N=O)c(=O)[nH]c1=O,107% (inactive)
4,Cc1nn(-c2ccc(Br)cc2)c2nc3c(nc12)C(=O)C(=O)c1ccccc1-3,98.6% (inactive)
5,Cc1nn(-c2ccccc2)c2nc(Cl)c(/C=C/C(=O)c3ccccc3)c(-c3ccccc3)c12,114% (inactive)
6,S=C(Nc1ccc(C2=NCCN2)cc1)Nc1ccc(C2=NCCN2)cc1,93.8% (inactive)
7,COc1ccc(C(=O)/C=C/c2c(Cl)nc3c(c(C)nn3-c3ccccc3)c2-c2ccc(Br)cc2)cc1,108% (inactive)
8,O=C1c2ccccc2-c2c1nc1ccccc1[n+]2[O-],107% (inactive)
9,Cc1c(C(N)=O)sc2c1c(=O)n(Cc1ccccc1)c1nnc(S(=O)(=O)CC(=O)Nc3ccc(Cl)cc3)n21,47.4% (inactive)
10,OCCOc1c(Cl)cc(Cl)cc1Cl,90.3% (inactive)
11,O=C1Nc2ccc(F)cc2/C1=C/c1nc(-c2ccc(F)cc2)n2ccccc12,104% (inactive)
12,CCOC(=O)C(C(C)=O)c1nc2sc3cc(Cl)ccc3n2c(=N)c1C#N (stereo not drawn),72.6% (inactive)
13,Cc1nn(-c2ccc(Cl)cc2)c2nc3c(nc12)c(=O)oc1ccccc13,104% (inactive)
14,Cc1nn(-c2ccccc2)c2ncc3c(c12)C(=O)N(Cc1ccccc1)C3=O,94.3% (inactive)
15,OC(CCC(O)(c1ccccc1)c1ccccc1)(c1ccccc1)c1ccccc1,82.8% (inactive)
16,S=C(c1ccccc1)N1CCN(c2cccc(Cl)c2)CC1,103% (inactive)
17,COc1cc(OC)c2cc(C(=O)O)c(=O)oc2c1,76% (inactive)
18,Cc1c(C(N)=O)sc2ncn(Cc3ccccc3)c(=O)c12,163% (inactive)
19,O=C1CN(CO)C(=O)CN1CO,99.8% (inactive)

row,Compound,growth
1,O=C(COC(=O)[C@H](C[Se][Se]C[C@H](NC(=O)c1ccc(Br)cc1F)C(=O)OCC(=O)c1ccc(F)cc1)NC(=O)c1ccc(Br)cc1F)c1ccc(F)cc1,-50.2% (active)
2,CCOC(=O)C1C(=O)OC2CCCCC21 (stereo not drawn),102% (inactive)
3,COC(=O)[C@]1(CCSC)N[C@H](c2cn(-c3ccccc3)nc2C)[C@@H]2C(=O)N(c3ccccc3)C(=O)[C@@H]21,113% (inactive)
4,Cc1c(C(N)=O)sc2c1c(=O)n(Cc1ccccc1)c1nnc(SCC(=O)Nc3ccc(Cl)cc3)n21,35.3% (inactive)
5,O=C1OC(c2ccc(-c3ccccc3)cc2)=C/C1=C/c1cccs1,106% (inactive)
6,Oc1ccccc1/C=N\Nc1ccccc1,95.7% (inactive)
7,CCCCn1c(Cc2ccc(Cl)cc2)nc2cc(OC)c(OC)cc2c1=O,55.5% (inactive)
8,Cn1[nH]cc(/C=N/C(N)=O)c1=O,119% (inactive)
9,Cc1[nH]n(C(N)=S)c(=O)c1N=Nc1ccc(F)c(Cl)c1,124% (inactive)
10,CCSc1nnc2n(Cc3ccccc3)c(=O)c3c(C)c(C(N)=O)sc3n12,100% (inactive)
11,Cc1cc(C)c(OC(=O)CSc2nc3ccccc3c(=O)n2CCc2ccccc2)cc1C,103% (inactive)
12,NC(=O)SCC(=O)Nc1ccccc1-c1ccccc1,85.7% (inactive)
13,Cc1nn(-c2ccc(Cl)cc2)c2nc3c(nc12)C(=O)C(=O)c1ccccc1-3,69.2% (inactive)
14,O=C(c1ccccc1)c1ccccc1Cl,97.8% (inactive)
15,COc1cc(OC)c2sc(-c3ccc(-n4cncc4-c4ccc(N)cc4)cc3)nc2c1,69.8% (inactive)
16,O=C(CSc1nc2c(n1Nc1ccccc1)-c1ccccc1SC2)Nc1nc(-c2ccc(Cl)cc2)cs1,89.5% (inactive)
17,CN=C(NC)N/N=C(C)\C=N\NC(=NC)NC,100% (inactive)
18,OC(Cc1cccnc1)c1ccccc1 (stereo not drawn),101% (inactive)
19,N#Cc1c(N2CCOCC2)nc2sc3cc(Cl)ccc3n2c1=N,103% (inactive)
